Most compounds without a hit are left out; they make up all but 5.9% or so of the library.
ATXN2 expr inh = Primary qHTS for Inhibitors of ATXN expression; HEK-293 ATXN2-luciferase reporter, luminescence, 24 h; Potency, µM (doses to about 57 µM), inactives show top-dose activity change, negative = inhibition, most hits filed as inhibitors; 360,000 tested, 0.72% active; note: % is set by controls: 0 for no effect and ±100 for the full control effect; nearly all actives have a fitted effect of over 55% in size
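ATXN2-luciferase reporter cells (luciferase flanked by upstream and downstream ATXN2 gene portions) were treated 24 h at 37 °C with compounds at up to 57 uM. SteadyGlo luminescence gave expression; GF-AFC fluorescence gave viability.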
KB-V1 cytotox = qHTS assay for MDR1-selective chemotherapeutics: Primary screen using the drug-selected MDR subline cells KB-V1; KB-V1 MDR cells viability, CellTiter-Glo, 72 h; Potency, µM (series often up to 46.1 µM), most hits filed as cytotoxic; 400,000 tested, 3.4% active; note: % is set by controls: 0 for no effect and ±100 for the full control effect; nearly all actives have a fitted effect of over 60% in size
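Cells of the MDR subline KB-V1 are plated, dosed with compound at multiple concentrations, and incubated 72 h at 37 degrees C; CellTiter-Glo is then added and luminescence read after 10 min.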
HepG2 viability = qHTS for Inhibitors of TGF-b: Cytotox Counterscreen. HepG2 CAGA-GFP viability, ATP luminescence, 18 h. Potency, µM (doses to about 46.1 µM), without a hit: at the top dose activity change, negative = cytotoxicity, usual class: cytotoxic. 410,000 tested, 0.76% active
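HepG2 CAGA-GFP cells (1000/well, DMEM with 1% FBS) received compound, then TGF-beta at 500 pg/mL final, and were incubated 18 hours at 37 degrees C. Viability was read by CellTiter-Glo luminescence. Media-only wells were set as complete cell-killing and DMSO as no toxicity.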
ATXN viability = Viability Counterscreen for Primary qHTS for Inhibitors of ATXN expression. S2 cells (HEK-293 line with an ATXN2-luciferase reporter) viability, CellTiter-Fluor protease fluorescence, 24 h. Potency, µM (series often up to 56.7 µM), actives largely listed as cytotoxic. 400,000 tested, 0.49% active; note: nearly all actives have a fitted effect of over 40% in size
TGFb SMAD3 inh = qHTS for Inhibitors of TGF-b | HepG2 CAGA-GFP TGF-b/SMAD3 reporter, GFP fluorescence, 18 h; TGF-beta stimulated, 500 pg/mL final | Potency, µM (doses to about 46.1 µM), inactives show at the top dose activity, negative = inhibition, actives largely listed as inhibitors | 410,000 tested, 1.2% active | AID 588855, 2011; note: % is set by controls: 0 for no effect and ±100 for the full control effect; nearly all actives have a fitted effect of over 65% in size
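Cell-based qHTS in HEPG2 carrying a CAGA-GFP Smad reporter; compounds added before 500 pg/mL final TGF-beta, 18 h incubation at 37 degrees C, GFP fluorescence quantified per cell by imaging cytometry.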
KB-3-1 tox = qHTS assay for MDR1-selective chemotherapeutics: Primary screen using the parental adenocarcinoma cell KB-3-1; Potency, µM (series often up to 46.1 µM), most hits filed as cytotoxic; KB-3-1 viability, CellTiter-Glo ATP luminescence, 72 h; 400,000 tested, 1.4% active; note: % is set by controls: 0 for no effect and ±100 for the full control effect; nearly all actives have a fitted effect of over 60% in size
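Screening of KB-3-1 cells (DMEM, 10% FBS, phenol-red free) ran from lowest to highest compound concentration; after 72 h at 37 °C viability was read luminescently and curves fitted.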
* = called active by the depositor; [ ] = dose if it differs, or a comment. Calls come from the whole dose curve; as a rule, active = well fitted curve in the direction sought with a large enough effect; inconclusive = small, poorly fitted or top-dose-only effect, or another doubt; inactive = no such curve, though single readings can be large; an effect the other way counts as inactive or inconclusive. Potency is the fitted concentration of half-maximal effect.

`O=C(N/N=C/c1cccc([N+](=O)[O-])c1)c1ccc(COc2ccccc2-c2ccccc2)cc1` gave ATXN2 expr inh 2%, KB-V1 cytotox 16µM*, HepG2 viability 3%, ATXN viability inactive, TGFb SMAD3 inh -8% and KB-3-1 tox inconclusive.
Cc1ccc(CNC(=O)C2CCCN(c3ncnc4onc(-c5ccc(F)cc5)c34)C2)cc1 (stereo not given) was read as ATXN2 expr inh 10%, KB-V1 cytotox inactive, HepG2 viability 9%, ATXN viability inactive, TGFb SMAD3 inh -1% and KB-3-1 tox inactive.
`O=C(CCNS(=O)(=O)c1ccccc1F)N1CCN(C(c2ccccc2)c2ccccc2)CC1` gave ATXN2 expr inh -11%, KB-V1 cytotox 8.2µM*, HepG2 viability -26%, ATXN viability inconclusive, TGFb SMAD3 inh inconclusive and KB-3-1 tox inconclusive.
`CCOCCCNC(=O)C(c1ccc(C)cc1)N(Cc1ccc2c(c1)OCO2)C(=O)c1ccc(NC(C)=O)cc1` (stereo not given) gave ATXN2 expr inh -7%, KB-V1 cytotox inactive, HepG2 viability 2%, ATXN viability inactive, TGFb SMAD3 inh 18% and KB-3-1 tox inactive.
For O=C1NC(=Nc2ccccc2)S/C1=C\c1cccs1 the results were ATXN2 expr inh 29%, KB-V1 cytotox inactive, HepG2 viability 113%, ATXN viability inactive, TGFb SMAD3 inh 0% and KB-3-1 tox inactive.
Screening O=C1CC(SC(=Nc2ccccc2)Nc2ccccc2)C(=O)N1c1ccc(Cl)c(Cl)c1 (stereo not given) returned ATXN2 expr inh -35%, KB-V1 cytotox 16µM*, HepG2 viability -5%, ATXN viability inactive, TGFb SMAD3 inh 0% and KB-3-1 tox inconclusive.
For Cc1cc(NC(=O)c2ccc3c(c2)OCCO3)no1 the results were ATXN2 expr inh 11µM*, KB-V1 cytotox inactive, HepG2 viability -24%, ATXN viability inactive, TGFb SMAD3 inh -2% and KB-3-1 tox inactive.
`Cc1ccc2c(c1)c1c3n2CC(=C2C(=O)OC(C)(C)OC2=O)NC3CCC1` (stereo not given) gave ATXN2 expr inh -9%, KB-V1 cytotox 21µM*, HepG2 viability -6%, ATXN viability inactive, TGFb SMAD3 inh inconclusive and KB-3-1 tox inactive.
`CCCCC(O)(c1ccc(F)cc1)C(CN1CCOCC1)c1ccc(Cl)cc1` (stereo not given) gave ATXN2 expr inh -29%, KB-V1 cytotox 8.2µM*, HepG2 viability -57%, ATXN viability inactive, TGFb SMAD3 inh inconclusive and KB-3-1 tox inconclusive.
C/C=C\C(=O)Nc1cccc(C2=NOC3(C2)C[C@@H](C(N)=O)N(C(=O)CC(c2ccccc2)c2ccccc2)C3)c1 (stereo not given in full) was read as ATXN2 expr inh -30%, KB-V1 cytotox inactive, HepG2 viability 5%, ATXN viability inconclusive, TGFb SMAD3 inh inconclusive and KB-3-1 tox inactive.
`CCc1ccc2c(c1)-c1ccccc1S(=O)(=O)N2CC(=O)N1CCCCC1` gave ATXN2 expr inh 37%, KB-V1 cytotox inactive, HepG2 viability -20%, ATXN viability inactive, TGFb SMAD3 inh -19% and KB-3-1 tox inactive.
`COCOc1cccc(CN2CCC2(C)C(=O)Nc2ccc3c(c2)OCO3)c1` (stereo not given) gave ATXN2 expr inh 7%, KB-V1 cytotox inactive, HepG2 viability -6%, ATXN viability inconclusive, TGFb SMAD3 inh 24% and KB-3-1 tox inactive.
For Cn1c(SCc2cccc([N+](=O)[O-])c2)nc2c(c1=O)SCC2 the results were ATXN2 expr inh -9%[11.3 µM], KB-V1 cytotox 4.1µM*, HepG2 viability -13%, ATXN viability inconclusive, TGFb SMAD3 inh -22% and KB-3-1 tox inconclusive.
Screening C#CCOCCOCCOCCNc1nc(N2CCN(C(=O)CCCCCCCCCCNC(=O)Cn3cc(C[C@@H](C)O)nn3)CC2)nc(N2CCN(C(=O)CCCCCCCCCCNC(=O)[C@@H]([C@H](C)CC)n3cc(CCCCCN)nn3)CC2)n1 returned ATXN2 expr inh 20µM*, KB-V1 cytotox inactive, HepG2 viability -113%, TGFb SMAD3 inh 10µM* and KB-3-1 tox 23µM*.
COc1cccc(CNC(=O)c2nnn(CC(=O)Nc3ccc(C)c(C)c3)c2N)c1 was read as ATXN2 expr inh inconclusive, KB-V1 cytotox inactive, HepG2 viability -7%, ATXN viability inactive, TGFb SMAD3 inh -21% and KB-3-1 tox inactive.
COc1cccc(C(=O)Nc2cc(-c3ccccc3)nn2-c2ccccc2)c1 was read as ATXN2 expr inh 11%, KB-V1 cytotox inactive, HepG2 viability -4%, ATXN viability inconclusive, TGFb SMAD3 inh 5% and KB-3-1 tox inactive.
Screening CCC1CN(C(=O)N2CCC(C(=O)NCCc3ccc(C)cc3)CC2)c2ccccc2O1 (stereo not given) returned HepG2 viability 3% and TGFb SMAD3 inh 0%.
Cc1ccc2c(=O)cc(C(=O)Nc3ccc(S(=O)(=O)N(C)Cc4ccccc4)cc3)oc2c1C was read as ATXN2 expr inh -8%, KB-V1 cytotox inactive, HepG2 viability 0%, ATXN viability inactive, TGFb SMAD3 inh 2% and KB-3-1 tox inactive.
`CC(C)N(c1ccc(C=O)cc1)C(C)C` gave KB-V1 cytotox inactive, HepG2 viability 7%, TGFb SMAD3 inh 0% and KB-3-1 tox inactive.
`Cn1c(N2CCCCS2(=O)=O)nc(C(=O)NCc2ccc(F)cc2)c(O)c1=O` gave ATXN2 expr inh -3%.
`CCOC(=O)c1ccc(NC(=O)C2CCCN(c3ncnc4onc(-c5ccc(F)cc5)c34)C2)cc1` (stereo not given) gave ATXN2 expr inh -6%, KB-V1 cytotox inactive, HepG2 viability -26%, ATXN viability inconclusive, TGFb SMAD3 inh inconclusive and KB-3-1 tox inactive.
Screening CCOC(=O)C(=Cc1ccc(-n2ccnc2)cc1)C(=O)OCC returned ATXN2 expr inh inconclusive, KB-V1 cytotox inconclusive, HepG2 viability -82%, TGFb SMAD3 inh inconclusive and KB-3-1 tox 21µM*.
C=C1C(=CC=C2CCC[C@]3(C)[C@@H]([C@H](C)CCCC(C)(C)O)CC[C@@H]23)C[C@@H](O)C[C@@H]1O was read as ATXN2 expr inh 35%.
`O=C1C(=O)N(CCS(=O)(=O)c2ccccc2)c2ccc(Cl)cc21` gave ATXN2 expr inh -14%, KB-V1 cytotox inactive, HepG2 viability -106%, ATXN viability inactive, TGFb SMAD3 inh 22µM* and KB-3-1 tox 16µM*.
COCCCNC(=O)Cn1nc(N2CCN(c3ccccc3)CC2)ccc1=O was read as ATXN2 expr inh 2%, KB-V1 cytotox inactive, HepG2 viability -14%, ATXN viability inactive, TGFb SMAD3 inh -1% and KB-3-1 tox inactive.
O=C(c1[nH]c(C(F)(F)F)nc1-c1ccccc1)N1CCN(c2ccccc2)CC1 was read as ATXN2 expr inh -4%, KB-V1 cytotox inconclusive, HepG2 viability -48%, ATXN viability inactive, TGFb SMAD3 inh inconclusive and KB-3-1 tox 6.5µM*.

Compound activity as filed in PubChem BioAssay.
